Measurements as given in the supplement of paper PMC9694430.

What was measured:
Assay in all cases: thermal shift delta Tm vs DMSO control; higher = stronger stabilization (binding)
Settings in all cases: 12.5 µM; protein concentration 2 µM
LOC_OS04G57630-cb004 = tested on: LOC_OS04G57630-cb004
How it was run: (§1)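 The melting temperature shift given here is a triplicate mean, measured against protein that received only DMSO. Melting temperatures came from Boltzmann fits of differential scanning fluorimetry data on E. coli-expressed, purified rice kinase domain constructs. Each 19.5 μl well contained 2 μM kinase, 100 mM potassium phosphate pH 7.5, 150 mM NaCl, 10% glycerol, 5 × SYPRO Orange and compound in DMSO. Plates were scanned from 25°C to 95°C at 0.05°C/s.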

LOC_OS05G07850-cb002 = tested on: LOC_OS05G07850-cb002
How it was run: as §1

LOC_OS05G16824-cb004 = tested on: LOC_OS05G16824-cb004
How it was run: as §1

LOC_OS05G28520-cb001 = tested on: LOC_OS05G28520-cb001
How it was run: as §1

LOC_OS05G30820-cb001 = tested on: LOC_OS05G30820-cb001
How it was run: as §1

LOC_OS05G43570-cb004 = tested on: LOC_OS05G43570-cb004
How it was run: as §1

LOC_OS06G16330-cb003 = tested on: LOC_OS06G16330-cb003
Sequence of LOC_OS06G16330-cb003 (as listed by the source): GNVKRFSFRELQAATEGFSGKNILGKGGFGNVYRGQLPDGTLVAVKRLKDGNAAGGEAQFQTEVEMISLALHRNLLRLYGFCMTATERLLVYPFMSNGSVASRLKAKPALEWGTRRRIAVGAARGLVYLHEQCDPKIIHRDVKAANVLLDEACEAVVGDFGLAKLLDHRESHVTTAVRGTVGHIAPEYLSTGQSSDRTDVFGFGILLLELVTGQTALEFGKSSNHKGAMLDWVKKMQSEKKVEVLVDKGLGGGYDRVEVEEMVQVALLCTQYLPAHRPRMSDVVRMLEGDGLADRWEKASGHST
How it was run: as §1

LOC_OS06G22820-cb001 = tested on: T1, LOC_OS06G22820-cb001
T1 sequence (whole entry): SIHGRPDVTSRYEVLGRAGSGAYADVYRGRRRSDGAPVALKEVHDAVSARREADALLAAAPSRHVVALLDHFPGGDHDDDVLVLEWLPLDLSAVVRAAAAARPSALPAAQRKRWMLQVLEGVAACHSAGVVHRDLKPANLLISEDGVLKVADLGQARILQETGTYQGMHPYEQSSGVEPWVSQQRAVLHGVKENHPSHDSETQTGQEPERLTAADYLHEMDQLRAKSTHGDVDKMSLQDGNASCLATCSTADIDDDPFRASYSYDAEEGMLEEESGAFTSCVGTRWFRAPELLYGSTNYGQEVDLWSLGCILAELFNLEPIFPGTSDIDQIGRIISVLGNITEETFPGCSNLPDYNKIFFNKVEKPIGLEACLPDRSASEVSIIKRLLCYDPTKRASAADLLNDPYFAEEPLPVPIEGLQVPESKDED
How it was run: as §1

LOC_OS07G06570-cb004 = tested on: LOC_OS07G06570-cb004
How it was run: as §1

LOC_OS07G07230-cb001 = tested on: LOC_OS07G07230-cb001
How it was run: as §1

Row | Structure (SMILES) | thermal shift delta Tm (LOC_OS04G57630-cb004) [°C] | thermal shift delta Tm (LOC_OS05G07850-cb002) [°C] | thermal shift delta Tm (LOC_OS05G16824-cb004) [°C] | thermal shift delta Tm (LOC_OS05G28520-cb001) [°C] | thermal shift delta Tm (LOC_OS05G30820-cb001) [°C] | thermal shift delta Tm (LOC_OS05G43570-cb004) [°C] | thermal shift delta Tm (LOC_OS06G16330-cb003) [°C] | thermal shift delta Tm (LOC_OS06G22820-cb001) [°C] | thermal shift delta Tm (LOC_OS07G06570-cb004) [°C] | thermal shift delta Tm (LOC_OS07G07230-cb001) [°C]
1 | COc1nccc(-c2c(-c3ccc(F)cc3)ncn2C2CCC(O)CC2)n1 (stereo not given) | 0.18 | -0.01 | 1.52 | 0.58 | 0.26 | 0.65 | 0.57 | 0.43 | 0.69 | -0.08
2 | CCn1c(=O)c(-c2ccc(-c3cncs3)cc2Cl)cc2cnc(Nc3ccc(N4CCN(C)CC4)cc3)nc21 | 0.31 | 1.19 | 0.07 | 0.25 | 0.51 | 0.24 | -0.19 | 0.67 | 0.84 | 0.19
3 | CS(=O)(=O)c1ccc(-c2cnc(N)c(C(=O)Nc3ccccc3)n2)cc1 | 0.45 | 8.7 | -1.5 | 0.25 | 0.57 | 0.1 | 2.51 | 0.37 | 0.82 | 0.7
4 | Oc1c(F)cc(-c2cnccc2-c2ccc(N3CCOCC3)cc2)cc1F | 0.16 | 3.05 | -0.48 | 0.43 | 0.5 | 0.44 | 0.26 | 0.6 | 0.96 | 0.44
5 | O=C(Nc1ccc(OC(F)(F)F)cc1)c1sccc1NCc1ccnc2ccccc12 | 0.49 | 2.25 | -0.83 | 0.05 | 0.65 | 0.67 | 0.61 | 0.92 | 0.2 | -0.46
6 | O=C(Nc1nc2cccc(-c3ccc(CN4CCS(=O)(=O)CC4)cc3)n2n1)C1CC1 [Filgotinib (GLPG0634)] | 0 | 4.98 | 1.83 | 0.76 | 0.46 | 0.12 | 5.12 | 0.31 | 0.9 | 0.58
7 | Cc1cc([C@@H](C)Nc2ccccc2C(=O)O)c2nc(N3CCOCC3)cc(=O)n2c1 | 0.31 | -0.01 | -0.08 | 0.3 | 0.51 | 0.63 | -0.44 | 0.63 | 1.04 | -0.17
8 | CN1C(=O)[C@@H](NC(=O)c2n[nH]c(Cc3ccccc3)n2)COc2ccccc21 | 0.41 | 0.32 | 2.34 | -0.04 | 0.15 | 0.36 | 0.02 | 0.48 | 1.77 | 0.47
9 | COc1cccc(-n2c(=O)[nH]c3cc(Cl)n(-c4ccc(-c5cccc(OC)c5O)cc4)c3c2=O)c1 | 0.32 | -0.83 | -0.73 | 0.37 | 0.41 | 0.59 | -0.14 | 0.65 | 1.02 | 0.5
10 | CN(C)C[C@@H]1CCn2cc(c3ccccc32)C2=C(C(=O)NC2=O)c2cn(c3ccccc23)CCO1 | -0.32 | 5.79 | 2.45 | 0.65 | 0.63 | 0.63 | 0.27 | 0.46 | 2.56 | 0.33
11 | CC#CC(=O)Nc1ccc2ncnc(Nc3cccc(Br)c3)c2c1 | 1.19 | 9.9 | -2.35 | 0.85 | 0.66 | 0.95 | 3.13 | 0.56 | 1.04 | 0.05
12 | O=C(NCCCNc1nc(Nc2cccc(NC(=O)N3CCCC3)c2)ncc1I)c1cccs1 | 5.69 | 12.1 | 10.4 | 0.99 | 3.99 | 1.24 | 9.95 | 0.36 | 0.51 | 0.21
13 | S=C(NCc1ccc2c(c1)OCO2)N1CCN(c2ncnc3c2oc2ccccc23)CC1 [Amuvatinib (MP-470)] | 0.4 | 1.46 | -4.2 | 0.42 | 0.8 | 0.49 | 1.01 | 0.7 | 0.32 | 0.06
14 | NCC(=O)Nc1ccc(-n2nc(C(F)(F)F)cc2-c2ccc3c(ccc4ccccc43)c2)cc1 | -0.2 | 1.75 | 1.88 | 0.25 | -0.08 | 0.27 | 0.39 | 0.4 | 0.5 | 0.18
15 | Cn1ncc(Cl)c1-c1cc(C(=O)N[C@H](CN)Cc2cccc(F)c2)sc1Cl | -0.03 | 0.66 | -1.28 | 0.54 | 0.43 | 0.61 | 0.52 | 0.88 | 1.37 | 0.28
16 | CNC(=O)CN1CCC(Oc2cc3c(Nc4cccc(Cl)c4F)ncnc3cc2OC)CC1 [Sapitinib (AZD8931)] | 0 | 3.04 | -12 | -0.17 | 0.6 | 0.17 | 1.14 | 0.37 | 0.48 | -0.24
17 | N#C/C(=C(/N)Sc1ccc(N)cc1)c1ccccc1C(F)(F)F | -0.02 | -0.43 | -2.13 | 0.13 | 0.55 | -0.02 | -0.1 | 0.8 | 0.09 | 0.16
18 | Cc1cc(Nc2cc(Cl)nc(Oc3ccc([N+](=O)[O-])cc3)n2)n[nH]1 [Autophinib] | -0.11 | 0.97 | -0.37 | 0.34 | 0.1 | 0.13 | 0.35 | 0.51 | 1.89 | 0.73
19 | CNc1nc(Nc2cnn([C@H]3CCN(C4COC4)C[C@@H]3F)c2Cl)ncc1C(F)(F)F | 1.85 | 10.8 | 5.54 | 0.59 | 0.51 | 0.4 | 5.64 | 0.65 | 0.89 | 0.28
20 | CO[C@H]1CC[C@H](N2C(=O)CNc3ncc(-c4ccc(C(C)(C)O)nc4)nc32)CC1 | -0.07 | 0.66 | -2.4 | 0.49 | 0.29 | 0.48 | -0.57 | 0.55 | 0.79 | 0.66
